Results published in PubChem BioAssay AID686996 (Broad Institute, 2013).
In all, about 350,000 compounds went through this assay and about 1,900 (0.54%) were called active.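 How the source made its calls: active means mean inhibition across replicates at least about 35%, with every replicate also reaching that limit (limit read from the data); inconclusive means only one of the two criteria met; inactive means neither criterion met.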 Many of the other results were omitted from the sample, so actives are more common in it than they were.

Target: Caspase-6 (Homo sapiens) (UniProt P55212)
Sequence (P55212 24-179 limits assumed): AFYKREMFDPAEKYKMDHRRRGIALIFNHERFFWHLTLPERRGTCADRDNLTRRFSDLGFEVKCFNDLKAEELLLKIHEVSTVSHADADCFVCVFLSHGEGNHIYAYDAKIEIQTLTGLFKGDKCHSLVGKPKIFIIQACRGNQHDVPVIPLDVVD
Sequence (P55212 194-293 limits assumed): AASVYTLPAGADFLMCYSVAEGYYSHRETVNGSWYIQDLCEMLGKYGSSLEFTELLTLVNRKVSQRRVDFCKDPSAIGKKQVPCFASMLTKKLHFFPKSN
Test: human caspase-6 inhibitors, primary screen, biochemical, VEID-R110 fluorescence, single point, set 2 (AID 686996);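 further: 0% = median of neutral control wells and 100% = no fluorescence left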
Details: purified caspase-6, Z-VEID-R110 cleavage fluorescence; at 12.5 µM; hits give high values

| Structure (SMILES) | inhibition |
| --- | --- |
| C[C@H](CO)N1C[C@H](C)[C@H](CN(C)C(=O)C2CCOCC2)Oc2ncc(-c3ccccc3F)cc2C1=O | -2.04% (inactive) |
| C[C@@H](NC(=O)C[C@H]1CC[C@@H](NC(=O)Cc2ccccn2)[C@@H](CO)O1)c1ccccc1 | -7.46% (inactive) |
| O=C(Nc1cccc(F)c1)c1cc(-c2ccco2)nc2ccccc12 | -7.91% (inactive) |
| CCNC(=O)C[C@@H]1CC[C@H]2[C@@H](COc3ccc(NC(=O)NC(C)C)cc3C(=O)N2C)O1 | 0.619% (inactive) |
| C[C@@H](O)C#Cc1ccc([C@H]2[C@@H](CO)N3CCCCN(S(=O)(=O)c4ccccc4)C[C@@H]23)cc1 | -3.52% (inactive) |
| O=C(CCCN1C(=O)/C(=C/c2cccs2)SC1=S)Nc1ccc(O)cc1 | 0.413% (inactive) |
| N#C[C@H]1[C@@H](c2ccccc2C2=CCCC2)[C@H](CO)N1C(=O)c1cccc(F)c1 | 0.224% (inactive) |
| C[C@@H]1CN([C@H](C)CO)C(=O)Cc2cc(NC(=O)Cc3ccccc3)ccc2O[C@H]1CN(C)S(=O)(=O)c1cccs1 | -1.84% (inactive) |
| N#CC1=C(N)Oc2cc(N)ccc2C1c1ccccc1 (stereo unspecified) | 37% (active) |
| CNC(=O)COc1ccc(S(=O)(=O)Nc2ccccc2)cc1 | 0.091% (inactive) |
| O=C(C[C@H]1CC[C@@H](NC(=O)Nc2ccc(F)cc2)[C@@H](CO)O1)NCCN1CCCC1 | -1.07% (inactive) |
| Cc1cccc(S(=O)(=O)N2CC[C@@H]3[C@H]2c2cc(C#Cc4ccccc4F)ccc2N[C@@H]3CO)c1 | 4.39% (inactive) |
| CC(C)c1nc(SCC(=O)Nc2cccc(C(=O)O)c2)c2c3c(sc2n1)CCCC3 | 9.4% (inactive) |
| CC=Cc1ccc2n(c1=O)C[C@@H]1[C@@H](CO)[C@H](C(=O)NCCc3ccccc3)N(C(C)=O)[C@H]21 (mixture of isomers) | 61.2% (active) |
| O=C(O)Cn1cnc2c(NCc3ccccc3)ncnc21 | -2.69% (inactive) |
| Cn1c2c(c(=O)n(C)c1=O)C(c1cccc(F)c1)C(C#N)=C(N)O2 (stereo unspecified) | 1.86% (inactive) |
| O=C(C[C@H]1CC[C@H]2[C@@H](COC[C@H](O)CN2S(=O)(=O)c2cccc(F)c2)O1)NC1CCC1 | 0.605% (inactive) |
| O=C(C[C@H]1CC[C@@H](NC(=O)Nc2ccc(F)cc2)[C@H](CO)O1)NCc1cccc(F)c1 | -1.29% (inactive) |
| Cc1noc(C)c1NC(=O)N(C)C[C@H]1Oc2ccc(N(C)C)cc2CC(=O)N([C@H](C)CO)C[C@H]1C | -3.82% (inactive) |
| C[C@H](O)C#Cc1ccc([C@@H]2[C@H](CO)N3CCCCN(CC4CC4)C[C@@H]23)cc1 | 4.05% (inactive) |
| COc1ccc(CN(C)C[C@H]2OCCCC[C@@H](C)Oc3ccc(NS(C)(=O)=O)cc3C(=O)N([C@@H](C)CO)C[C@H]2C)cc1 | -2.66% (inactive) |
| CS(=O)(=O)c1ccc2c(c1)SC1=NC(=O)/C(=C/c3ccco3)C(=N)N12 | 56.4% (active) |
| Oc1ccc(N=Cc2c(O)ccc3ccccc23)cc1 | 36.4% (active) |

| Structure (SMILES) | inhibition |
| --- | --- |
| O=C(O)CSc1ccc(S(=O)(=O)N2CCCC2)cn1 | -0.751% (inactive) |
| O=C(C1CCCCC1)N1CC(=O)N2[C@H](CO)[C@@H](c3ccc(C#Cc4cccc(F)c4)cc3)[C@@H]2C1 | -1.89% (inactive) |
| CCOC(CNC(=O)C1CCN(S(=O)(=O)c2ccc3nc4c(c(C(=O)O)c3c2)CC(C)CC4)CC1)OCC (stereo unspecified) | 33.4% (inactive) |
| Cc1oc2c(c1C(=O)N1CCOCC1)C(=O)c1ccccc1C2=O | 62.8% (active) |
| O=C(C[C@@H]1C=C[C@H](NC(=O)C2CCOCC2)[C@H](CO)O1)NCc1ccncc1 | -0.812% (inactive) |
| CCOc1ccc(CCNC(=O)Nc2ccccc2)cc1OCC | -1.26% (inactive) |
| C[C@@H]1CN([C@H](C)CO)C(=O)Cc2cc(NC(=O)CCN3CCOCC3)ccc2O[C@H]1CN(C)C | 0.558% (inactive) |
| Cc1cc(C)cc(C(=O)NC2C(=O)N3C(C(=O)O)=C(CSc4nnc(C)s4)CSC23)c1 (stereo unspecified) | 9.95% (inactive) |
| CC1CN(C(=O)c2ccccc2NS(=O)(=O)c2cccc([N+](=O)[O-])c2)CC(C)O1 (stereo unspecified) | 0.082% (inactive) |
| Cc1ccc(S(=O)(=O)N(C)C[C@H]2Oc3ccc(NC(=O)Nc4cccc5ccccc45)cc3CC(=O)N([C@H](C)CO)C[C@H]2C)cc1 | -0.526% (inactive) |
| COc1ccc(OC)c(NC(=O)Cc2cccs2)c1 | 25.5% (inactive) |
| Cc1ccc(S(=O)(=O)N[C@@H]2CC[C@H](CCn3cc(C4(O)CCCC4)nn3)O[C@H]2CO)cc1 | -2.61% (inactive) |
| Cc1cc(/C=C2\SC(=O)N(C)C2=O)c(C)n1-c1cccc(C(=O)O)c1 | 39.2% (active) |
| COC(=O)c1cn(C(=O)c2ccc(Cl)cc2)c2ccccc12 | 0.734% (inactive) |
| Cc1nc2ccccc2c(=O)n1-c1ccc(NS(=O)(=O)c2ccc(F)cc2F)cc1 | 49.9% (active) |
| C/C=C/c1ccc([C@H]2[C@@H](CO)N(C(C)=O)[C@H]2CNC(=O)c2ccncc2)cc1 | -0.501% (inactive) |
| COC(=O)C(=Nc1ccccc1)/C(C(=O)C(=O)N(C)c1ccccc1)=C(\O)c1ccc(Cl)cc1 | 40.1% (active) |
| C[C@H](CO)N1C[C@H](C)[C@H](CN(C)Cc2ccc(C(F)(F)F)cc2)Oc2ccc(NC(=O)CCCCCC(=O)Nc3ccccc3N)cc2CC1=O | 1.34% (inactive) |
| COc1ccccc1C#Cc1ccc([C@@H]2[C@@H](CO)N3CCCCN(S(C)(=O)=O)C[C@@H]23)cc1 | -2.85% (inactive) |
| C[C@H](CO)N1C[C@H](C)[C@H](CN(C)C(=O)NC2CCCCC2)Oc2ccc(NC(=O)CCCN(C)C)cc2CC1=O | 1.62% (inactive) |
| Cc1ccc(S(=O)(=O)N[C@H]2CC[C@H](CC(=O)O)O[C@H]2CO)cc1 | 3% (inactive) |
| COc1ccc(C=Nc2cccc3ncccc23)cc1 | 44.7% (active) |
| O=C(C[C@@H]1CC[C@@H](NS(=O)(=O)c2ccc(F)cc2)[C@@H](CO)O1)NCCc1ccncc1 | 3.03% (inactive) |
